From PubChem BioAssay (NCI)
Compounds without any hit were thinned out: in the full panel of roughly 79,000, 15% have a hit. No stated cut-off is given here; in the data, active means growth inhibition above about 70%; inactive means the rest. Where a SMILES comes first, the peptide text is derived from it. The star is where a group is joined. Boc = CC(C)(C)OC(=O)*

Tests used:
[1] = NCI Yeast Anticancer Drug Screen. Data for the rad50 strain (AID 155);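 further: 0% = growth of vehicle-only cultures of the same strain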; details: S. cerevisiae rad50 strain growth inhibition; at 50.0 µM; stronger effect = higher value
Procedure, shortened: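 Relative growth inhibition (compound vs vehicle) was measured in yeast with a defined repair-gene alteration.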

[2] = NCI Yeast Anticancer Drug Screen. Data for the mec2-1 strain (AID 157); details: S. cerevisiae mec2-1 strain, at 50.0 µM, stronger effect = higher value
Procedure, shortened: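 mec2-1 yeast strain, carrying an alteration in DNA damage repair or cell cycle control, was exposed to compounds; growth inhibition was measured relative to vehicle-treated controls.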

[3] = NCI Yeast Anticancer Drug Screen. Data for the sgs1 mgt1 strain (AID 161);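 further: 0% = growth of cultures given vehicle only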; details: S. cerevisiae sgs1 mgt1 strain, at 50.0 µM, stronger effect = higher value
Procedure, shortened: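 This yeast growth screen uses a strain with defined DNA-repair lesions; compound-treated growth is compared with vehicle-treated growth.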

[4] = NCI Yeast Anticancer Drug Screen. Data for the cln2 rad14 strain (AID 165);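 further: 0% = growth equal to vehicle treated cultures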; details: S. cerevisiae cln2 rad14 strain, at 50.0 µM, stronger effect = higher value
Procedure, shortened: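 Yeast carrying cln2 and rad14 alterations (cell cycle control and DNA damage repair) were exposed to compounds. Growth inhibition was measured against vehicle-treated controls.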

[5] = NCI Yeast Anticancer Drug Screen. Data for the bub3 strain (AID 167); details: S. cerevisiae bub3 mutant strain, at 50.0 µM, stronger effect = higher value
Procedure, shortened: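 Screening used yeast with an engineered genetic alteration affecting cell cycle control. Compound-exposed cultures were compared with vehicle cultures, and reduced growth was taken as inhibition.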

[6] = NCI Yeast Anticancer Drug Screen. Data for the mlh1 rad18 strain (AID 175); details: S. cerevisiae mlh1 rad18 strain growth inhibition; at 50.0 µM; stronger effect = higher value
Procedure, shortened: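 Growth inhibition of the yeast strain was measured after compound exposure and expressed relative to vehicle-treated controls. The strain carries defined defects in DNA damage repair.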

Measured: growth inhibition

COc1cc(CNc2nc3ccccc3nc2C(=O)O)cc(OC)c1OC
inactive: [1] 10.3% | [2] 3.05% | [3] -8.75% | [4] 5.1% | [5] -2.15% | [6] -0.4%

CCCCC(CC)C(O)CC(C)=O (stereo unspecified)
inactive: [1] 39.1% | [2] 16.9% | [3] 25% | [4] -8.75% | [5] 14.2% | [6] 21.1%

CC(=O)Nc1cc(Cl)ccc1SC1OC(COC(C)=O)C(OC(C)=O)C(OC(C)=O)C1OC(C)=O (stereo unspecified)
inactive: [1] -10.6% | [2] -7.15% | [3] 17.9% | [4] -44.2% | [5] 4.6% | [6] -2.8%

Cc1cccc(Cl)c1OCC(=O)O
inactive: [1] -1.25% | [2] -8.55% | [3] -1.95% | [4] -35.8% | [5] -20.8% | [6] -13.2%

Cc1ccc(N=Cc2ccc3c(c2)OCO3)cc1C
inactive: [1] 8.05% | [2] 6.2% | [3] 9.65% | [4] 40.6% | [5] 10.1% | [6] 29.2%

CC(C)C1CC(C(C)C)C(O)C(C(C)C)C1 (stereo unspecified)
inactive: [1] 11.8% | [2] 1.55% | [3] 6.6% | [4] -5.9% | [5] 5.45% | [6] 15.7%

CC[n+]1cc([N+](=O)[O-])ccc1Cl
inactive: [1] 17.5% | [2] 14.5% | [3] 13.6% | [4] 15.9% | [5] 12.4% | [6] 20.2%

CCOC(=O)/C(C#N)=C/c1ccc(Cl)cc1
inactive: [1] -5.3% | [2] -11.7% | [3] -13.1% | [4] 0.85% | [5] -34.4% | [6] -0.65%

NCC=C1C2CC3CC(C2)CC1C3
inactive: [1] 1.9% | [2] -7.25% | [3] 1.4% | [4] -26.4% | [5] -13.7% | [6] 12.6%

COc1cc(/C=C(\C#N)C(=O)c2ccccc2)ccc1O
inactive: [1] -13.8% | [2] -18.1% | [3] -11.9% | [4] 5.4% | [5] -27.5% | [6] 3.05%

O=C1C(c2ccccc2)=C(c2ccccc2)c2ccc(Cl)cc21
inactive: [1] 13.7% | [2] 15.6% | [3] 8.85% | [4] 7.75% | [5] 0.45% | [6] 6.45%

C=CCOCOC(C)C(=O)OCC (stereo unspecified)
inactive: [1] -10.5% | [2] 6.6% | [3] -8.35% | [4] -26.7% | [5] -9.2% | [6] 6.45%

Cc1ccc(S(=O)(=O)NN=C2CCCCCC2)cc1
inactive: [1] 8.65% | [2] 7.55% | [3] 8.75% | [4] -24.9% | [5] -12.4% | [6] 5.65%

OCC(O)C(O)C(O)C(O)CN=Cc1ccccc1O (stereo unspecified)
inactive: [1] -19.8% | [2] 7.9% | [3] -10.7% | [4] 2.8% | [5] -19.6% | [6] -4.45%

OCC1OC2OC(c3ccccc3)(c3ccc(OCc4ccccc4)nc3OCc3ccccc3)OC2C1O (stereo unspecified)
inactive: [1] 25.9% | [2] 2.6% | [3] 0.6% | [4] 14.8% | [5] -10.4% | [6] 2.8%

Cc1cn(C2CC(O)C(CO)O2)c(=O)[nH]c1=S (stereo unspecified)
inactive: [1] 9.05% | [2] -7.25% | [3] -3.5% | [4] -37.3% | [5] 14.2% | [6] 13.2%

Cc1ccccc1OCC1COCN(C(C)(C)C)CO1 (stereo unspecified)
inactive: [1] -13.5% | [2] -2.2% | [3] 4.95% | [4] 7.8% | [5] -20.9% | [6] 19.6%

CC(C)(C)C1CCC(C(=O)c2ccccc2)CC1 (stereo unspecified)
inactive: [1] -7.75% | [2] -4.05% | [3] -0.75% | [4] -45.3% | [5] -28.6% | [6] 1.7%

NC(=O)CC(N)=O
inactive: [1] 6.1% | [2] -5.1% | [3] -2.35% | [4] 9.4% | [5] 1.25% | [6] 4.6%

O=C(OCCO)c1ccccc1O
inactive: [1] 2.95% | [2] -0.8% | [3] -34% | [4] 3.3% | [5] -0.9% | [6] 1.35%

Cc1ccc(N=Nc2ccc(N(C)C)cc2)cc1
inactive: [1] 18.6% | [2] -8.05% | [3] -16.6% | [4] -51.6% | [5] -6.2% | [6] 14.7%

COC(=O)C(Cc1c[nH]c2ccccc12)NC(=O)C(Cc1c[nH]c2ccccc12)NC(=O)C(Cc1c[nH]c2ccccc12)NC(=O)C(Cc1c[nH]c2ccccc12)NC(=O)OC(C)(C)C (stereo unspecified) (Boc-WWWW-OMe; configuration not given here)
inactive: [1] 3.35% | [2] -4.65% | [3] -2.05% | [4] 23.4% | [5] 4.65% | [6] 6.2%

Cc1ccc(C(=O)CCC(=O)OCC(=O)c2ccc(-c3ccccc3)cc2)cc1
inactive: [1] -7.95% | [2] 11.3% | [3] -1% | [4] 14.8% | [5] -6% | [6] -20.1%

CC(=O)Nc1ccc(/C=N\N=C\c2ccc(NC(C)=O)cc2)cc1
inactive: [1] 1.95% | [2] 13.7% | [3] 28.4% | [4] -4.6% | [5] 29.9% | [6] 28.6%

CCN(CC)CCCNc1ccc2nnn3c4ccc(O)cc4c(=O)c1c23
inactive: [1] -15.6% | [2] -7.9% | [3] -7.35% | [4] 25.3% | [5] -6.5% | [6] 6.65%

O=C1Nc2cc([N+](=O)[O-])c(Br)cc2C1=O
inactive: [1] 22.1% | [2] 27.4% | [3] 0.7% | [4] 14.9% | [5] 5.8% | [6] 12.1%

O=C(O)/C=C1/CCC(=O)O1
inactive: [1] -5.25% | [2] -0.2% | [3] 0.05% | [4] 10.8% | [5] 20.1% | [6] -0.65%

O=C1OCC/C1=C\c1cccc2ccccc12
inactive: [1] 5.2% | [2] 2.4% | [3] -3.45% | [4] 12.5% | [5] -5% | [6] 6.35%

COc1ccc2c(c1)OC(=O)C(S(=O)(=O)c1ccccc1)C2 (stereo unspecified)
inactive: [1] 6.25% | [2] 14.6% | [3] 6.65% | [4] -3.55% | [5] 1.2% | [6] 7.55%

Nc1n[nH]c(=S)n1Cc1ccccc1
inactive: [1] -21.8% | [2] -10% | [3] -27.1% | [4] -18.2% | [5] -14.6% | [6] -10.7%

CCCCCCCCCCCCCCC(=O)Cl
inactive: [1] 9% | [2] 7.25% | [3] 5.8% | [4] 8.2% | [5] -9.95% | [6] 8.85%

Nc1ccccc1/C=C(\C(=O)O)c1ccccc1
inactive: [1] -19.9% | [2] -4.45% | [3] 14.8% | [4] 12.4% | [5] -0.6% | [6] 11.4%

C=CCNC(=S)Nc1cccc(OC(=O)NC2CCCCC2)c1
inactive: [1] -0.15% | [2] 2.05% | [3] 3.75% | [4] -19.6% | [5] 14.3% | [6] -4.7%

O=C1c2ccccc2C2(O)Nc3c(ccc4ccccc34)C12O (stereo unspecified)
inactive: [1] 2% | [2] -3.3% | [3] 10.6% | [4] -3.8% | [5] -16.9% | [6] 15.4%

CC(=O)OCC1OC(n2c(C)c(N=Nc3ccc(C)cc3)c(C)c(C#N)c2=S)C(OC(C)=O)C(OC(C)=O)C1OC(C)=O (stereo unspecified)
inactive: [1] -8.05% | [2] -14.4% | [3] 11.9% | [4] 2.65% | [5] -10.8% | [6] -2.75%

CCOC(CN(C(C)C)C(C)C)OCC
inactive: [1] -16.4% | [2] -16.8% | [3] 8% | [4] 13.8% | [5] -16.6% | [6] 14.9%

CC1CC(=O)C(CCC#N)=C(O)C1 (stereo unspecified)
inactive: [1] 4.85% | [2] -14.2% | [3] -8.15% | [4] -9.9% | [5] 5.55% | [6] 4.95%

COc1cc(C)cc(C(=O)C2=NNCC2c2ccccc2)c1O (stereo unspecified)
inactive: [1] 23.1% | [2] 19.4% | [3] 26.8% | [4] 10.9% | [5] 17.1% | [6] 16.2%

O=C(Nc1cc(C(=O)Nc2cccc(S(=O)(=O)O)c2)cc(C(=O)Nc2cccc(S(=O)(=O)O)c2)c1)c1cccc(C(=O)Nc2cc(C(=O)Nc3cccc(S(=O)(=O)O)c3)cc(C(=O)Nc3cccc(S(=O)(=O)O)c3)c2)c1
inactive: [1] -0.1% | [2] -0.1% | [3] -15.4% | [4] 3.4% | [5] 4.8% | [6] -5.55%

COc1ccc(NS(=O)(=O)c2ccc(NCc3c4ccccc4nc4cc(Cl)ccc34)cc2)nn1
inactive: [1] 20.2% | [2] 45% | [3] 9.65% | [4] -30.8% | [5] -8.3% | [6] 37.5%

CSc1cccc(N=C(C#N)C2=C(O)c3ccccc3C2=O)c1
inactive: [1] 21.1% | [2] 1.85% | [3] 9.65% | [4] 38.6% | [5] 21.5% | [6] 24.4%
